Screens: PubChem, National Center for Advancing Translational Sciences (NCATS)
The list is not random: actives were taken first. Their share in the collection is about 2.7%.
IP6K1 inh: Primary qHTS assay for small molecule inhibitors of Inositol hexaphosphate kinase 1 (IP6K1) | IP6K1 kinase, ADP-Glo luminescence, 2 h; hits give low values | Inositol hexakisphosphate kinase 1 (Homo sapiens), Q92551 | AID 1645851, 2021 | 140,000 tested, 0.81% active | activity change, % (series mostly up to about 58 µM); in the data active = activity change below about -25%; also: % is scaled to controls: 0 for no effect and ±100 for the full control effect
Target sequence (Q92551 whole entry, looked up): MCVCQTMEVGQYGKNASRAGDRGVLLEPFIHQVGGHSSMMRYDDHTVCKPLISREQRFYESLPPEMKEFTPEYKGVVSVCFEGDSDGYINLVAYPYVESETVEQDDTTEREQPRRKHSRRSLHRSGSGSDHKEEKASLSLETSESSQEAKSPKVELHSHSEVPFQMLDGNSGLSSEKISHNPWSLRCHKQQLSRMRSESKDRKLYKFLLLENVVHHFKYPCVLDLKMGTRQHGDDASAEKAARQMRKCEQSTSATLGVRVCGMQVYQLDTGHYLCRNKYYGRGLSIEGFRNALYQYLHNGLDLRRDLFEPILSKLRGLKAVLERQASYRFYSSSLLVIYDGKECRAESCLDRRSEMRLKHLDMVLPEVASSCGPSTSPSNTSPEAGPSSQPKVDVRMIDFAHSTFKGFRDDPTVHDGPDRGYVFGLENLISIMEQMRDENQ
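ADP-Glo luminescence measures ADP made by human IP6K1 during a 2 h RT reaction with ATP/IP6 (mix at 1.3 mM/130 uM); top library doses 57.5 and 19.1 uM final.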
KDM5B inhibitor: Primary screen for KDM5B Histone Demethylases FDH-coupled qHTS | Lysine-specific demethylase 5B (Homo sapiens), Q9UGL1 | KDM5B demethylase, FDH-coupled NADH fluorescence (FDH is formaldehyde dehydrogenase) | Potency, µM (top dose mostly 57.7 µM), most hits filed as inhibitors | 220,000 tested, 2.6% active | AID 1347165, 2019; active = well fitted inhibition curve with a large enough effect; inconclusive = small, poorly fitted or top-dose-only effect; inactive = no such curve, though single readings can be large or run the other way; also: potency is read from the fitted curve at half-maximal effect; 0% is about no effect; nearly all actives have a fitted effect of over 70% in size
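Inhibition is measured as reduced NADH fluorescence generation from FDH coupling to formaldehyde release. Truncated KDM5BΔAP at 200 nM final acts on H3K4me3 peptide (12.5 µM in substrate mix) in pH 7.5 HEPES buffer with Tween-20, 30 min, room temperature.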
Starred values were filed as active, the others as inactive; i = inactive; ? = inconclusive; . = no result given.

SMILES	IP6K1 inh	KDM5B inhibitor
COc1ccnc(N2C[C@@H]3OCC(=O)N(CC4CC4)[C@@H]3C2)n1	-5.6	?
O=C1NC2(CCCCC2)C(=O)N1Cc1cc(F)cc2cccnc12	.	i
CCOC(=O)c1[nH]c(C)c(/C(O)=C2\C(=O)C(=O)N(CCN(C)C)C2c2cccc(F)c2)c1C (stereo unspecified)	.	i
CC(NC(=O)c1n[nH]c2ccccc12)C(=O)N1CCN(c2ccccn2)CC1 (stereo unspecified)	2.0	22.4µM*
CCCCn1c(=O)c(C(=O)NCCc2ccccc2)nc2cccnc21	4.8	.
COc1ccc(-c2ccc3c(c2)C(=O)N2CC[C@H](NC(=O)C4CCCC4)[C@H]2C(=O)N3)cc1	-8.1	?
COc1ccccc1NC(=O)c1c(NC(=O)c2ccccc2F)sc2c1CCC2	14.0	?
COCCCn1c(C)cc(C(=O)N2CCCC(CO)CCNC(=O)CC2)c1C (stereo unspecified)	-10.1	i
CCCN(CCC)CC(O)CN(c1ccc(OC)cc1)S(=O)(=O)c1ccc(C)cc1 (stereo unspecified)	.	i
COc1ccc(CCNC(=O)c2ccc3oc(-c4ccccn4)nc3c2)cc1	-5.4	.
COc1ncccc1-c1cc(C(=O)N(C)CCN(C)C)c2c(c1)ncn2C	3.3	i
O=C(NCc1cccs1)c1cn2cc(-c3ccc(F)cc3)sc2n1	0.7	.
CN1C(C(=O)NCc2ccc(F)cc2)=C(c2ccccc2)c2cc(Cl)ccc2S1(=O)=O	.	i
COC(=O)c1n[nH]c([Si](C)(C)C)c1[Si](C)(C)C	.	i
Cc1ccc2c(C(=O)NCc3ccc(F)cc3Cl)cc(NC(=O)C(C)C)cc2n1	9.6	?
Cc1noc(C)c1-c1cc2cc(C(C)C)oc2c(-c2cccnc2)n1	-7.1	31.6µM*
CCc1cccc2c(C(CC(=O)NCCc3ccc(OC)c(OC)c3)c3ccccc3OC)c[nH]c12 (stereo unspecified)	19.9	i
O=C(NC1CCCC1)C(Sc1ccccn1)c1ccccc1 (stereo unspecified)	.	i
COc1ccc2c(c1)CN(CC=C(C)C)C(=O)CCN2CC(O)COc1ccccc1 (stereo unspecified)	-14.1	.
Cc1cccc(OCC(=O)N[C@@H]2CN(c3ncccn3)C[C@H]2CN(C)C)c1	25.8	22.4µM*
COc1ccc(-c2cc(N3CCCC(NC(=O)c4cc(C)cc(C)c4)C3)n[nH]2)cc1 (stereo unspecified)	0.0	i
COc1ccc(Nc2cc3c(cn2)NCCN(Cc2ccccc2)C3)cc1	-18.7	?
CCCc1cc(C(=O)OCC(=O)c2ccc3c(c2)OCCO3)sc1C	.	i
O=C(NC1CCCC1)c1ccc(-c2ccc(N3CCSCC3)nc2)cc1	-0.8	28.2µM*
CCCCCOc1ccc(C(N)C(=O)OCC)cc1 (stereo unspecified)	.	i
SMILES	IP6K1 inh	KDM5B inhibitor
Cc1nn2c(c1-c1ccccc1C(C)C)N(Cc1ccc(C(=O)O)cc1)CCC2	26.0	i
O=C(NCc1nnc2cc(-c3nc(C4CC4)no3)ccn12)c1ccccc1Cl	35.7	22.4µM*
CCn1ccc(C(=O)NCC2Cn3cccc3CN2Cc2ccccc2)n1 (stereo unspecified)	6.9	28.2µM*
Cc1ccc2[nH]cc(CCNC(=O)c3cc(F)ccc3F)c2c1	.	i
CC(C)COc1ccc(C(=O)N2CCC(c3nc4ccccc4o3)CC2)cc1	.	i
Cc1nn2c(c1-c1ccccc1Oc1ccccc1)N(Cc1cccc(O)c1)CCC2	8.7	?
O=C(NCc1cccs1)c1nc(-c2cccc(C(F)(F)F)c2)c2ccccn12	-5.4	i
Cc1c(C(=O)N(C)C)sc2c1c(=O)n(-c1ccccc1C(F)(F)F)c(=O)n2Cc1cccc(F)c1	-5.6	i
CCCNC(=O)CC(c1ccccc1OC)c1c[nH]c2c(CC)cccc12 (stereo unspecified)	-9.5	31.6µM*
O=C(NCc1cccnc1)c1ccc2c(c1)n(Cc1ccccc1)c(=O)c1ccnn12	35.3	28.2µM*
O=C(Cc1cccc(Cl)c1)NC1CCCN(c2ccc3nnc(-c4ccccc4)n3n2)C1 (stereo unspecified)	6.8	.
Cc1cccc(-c2nc3cnccn3c2NCCC(=O)N(C)C)c1	-2.7	31.6µM*
COC(=O)c1ccc2nc(C[C@@H]3C[C@@H](C(C)C)[C@H](CNC4CCN(C)CC4)C=C3C)[nH]c2c1	-5.9	?
O=C(c1cc2c(s1)CN(C1CCCC1)C2)N1CCCN(c2ncccn2)CC1	8.0	6.31µM*
O=C(NCCc1ccc(Cl)cc1)c1cn2cc(-c3cccc(C(F)(F)F)c3)sc2n1	5.1	.
COCCNc1ncccc1-c1noc([C@@H]2CCCN2Cc2ccc(C(=O)O)cc2)n1	10.8	35.5µM*
CC(C)(C)C(=O)N[C@H]1CO[C@H]2[C@@H]1OC[C@@H]2Nc1nccc(-c2cccc(C#N)c2)n1	-8.3	?
COc1ccc(NC(=O)C2(N(C)C(=O)Cc3nc(N)n[nH]3)CCCCC2)cc1	.	i
CC(C)C(=O)N1N=C(c2ccc(NS(C)(=O)=O)cc2)CC1c1ccc(F)cc1 (stereo unspecified)	.	i
CCCCS(=O)(=O)N1CCc2n[nH]c(=O)n2CC1	-13.0	20µM*
Clc1ccc(-c2ccc(CN3CC[C@H]4CC[C@@H](C3)N4)o2)cc1	4.9	i
CNC(=O)c1cccc(-c2cnc(Nc3ccccc3)c3c2CCO3)c1	-18.0	31.6µM*
O=C(NCc1ccccc1)c1ccc2nnc(-c3cccc(C(F)(F)F)c3)n2c1	-4.2	.
CCN(Cc1ccccc1)C(=O)CCC1CCN(S(=O)(=O)c2ccccc2)CC1	14.8	25.1µM*
COc1ccc(CNC(=O)Cn2c(N3CCc4ccccc4C3)nc(C)cc2=O)cc1	23.0	?
SMILES	IP6K1 inh	KDM5B inhibitor
Cc1ccc2c(C(=O)NCc3ccc(C(F)(F)F)cc3)cc(NC(=O)C(C)C)cc2n1	9.5	15.8µM*
COc1ccc(-c2nc(-c3c(C)noc3C)cc3c2cc(C)n3C)cn1	-20.7	35.5µM*
O=C(NC1CCC1)c1ccc2c(c1)C1(CCN(CC3CC3)C1)CN2Cc1ccccc1 (stereo unspecified)	-5.6	39.8µM*
CC1=C[C@@H](CN2CCN(c3ccccn3)CC2)[C@H](C(C)C)C[C@H]1Cc1nnc(-c2ccc(C)cc2)o1	-5.6	?
CN(C)c1ccc(CN2CCC3(CC2)COc2ccccc2C(=O)N3)cc1	10.6	?
Cc1cccc(N2CCN(C(=O)CCc3ccnc(N4CCCC4)c3)CC2)c1	-8.7	i
COc1ccc(C(C)NC(=O)c2cc(NC(C)=O)cc3nc(C)ccc23)cc1 (stereo unspecified)	1.7	?
CCCCn1nc(C2CCOC2)nc1-c1cnc(NC)nc1 (stereo unspecified)	-1.4	25.1µM*
Fc1cccc(-c2nc(COc3ccc(Br)cc3F)co2)c1	.	i
O=C(OCc1ncc(-c2ccccc2)o1)c1ccc(O)cc1	.	i
Cc1noc(C)c1-c1cc2c(cc(C)n2C)c(-c2cccc(O)c2)n1	-14.4	?
O=C(O)c1ccccc1C(=O)N[C@H]1CO[C@H]2[C@@H]1OC[C@@H]2n1nnnc1Oc1ccc2c(c1)OCO2	12.1	i
Cn1nccc1C(=O)NCC1Cn2cccc2CN1Cc1ccccc1 (stereo unspecified)	-2.9	22.4µM*
CCNC(=O)c1cc(NC(=O)CC)cc2nc(C)ccc12	19.3	20µM*
COCCN1CCNc2cc(Nc3cccc(N(C)C)c3)ncc2C1	-5.8	35.5µM*
COc1cc2c(cc1OC)C(C[C@H]1CN(C(=O)c3ccco3)CC[C@H]1CC(=O)O)=NCC2	21.5	28.2µM*
